Laboratory results published in PubChem BioAssay (NCI).
Several values for one entry are separate records, joined by “and”; a condition that tells them apart may be missing. Equal values may be shown once. About 83,000 compounds went through this panel and 20% of them were active in at least one assay; those are over-represented in the sample as a whole.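 48-hour exposure, single concentration, 96-well plates; percent growth endpoint where 0 means no net growth. Active: below 10.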 Activity calls are given as the source filed them.

Legend:
Test in all cases: NCI-60 one-dose screen, 48 h (100 = growth as untreated, 0 = no growth, -100 = all killed)
Conditions in all cases: 10 µM
HOP-92 NSCLC = tested on: HOP-92 NSCLC
NCI-H522 lung = tested on: NCI-H522 lung
K-562 leukemia = tested on: K-562 leukemia
SK-MEL-2 melanoma = tested on: SK-MEL-2 melanoma
TK-10 renal = tested on: TK-10 renal
A498 renal = tested on: A498 renal
RPMI-8226 leukemia = tested on: RPMI-8226 leukemia
OVCAR-3 ovarian = tested on: OVCAR-3 ovarian
BT-549 breast = tested on: BT-549 breast
MDA-MB-435 melanoma = tested on: MDA-MB-435 melanoma
HCC-2998 colon = tested on: HCC-2998 colon
UACC-257 melanoma = tested on: UACC-257 melanoma
CAKI-1 renal = tested on: CAKI-1 renal

Structure (SMILES)	growth (HOP-92 NSCLC)	growth (NCI-H522 lung)	growth (K-562 leukemia)	growth (SK-MEL-2 melanoma)	growth (TK-10 renal)	growth (A498 renal)	growth (RPMI-8226 leukemia)	growth (OVCAR-3 ovarian)	growth (BT-549 breast)	growth (MDA-MB-435 melanoma)	growth (HCC-2998 colon)	growth (UACC-257 melanoma)	growth (CAKI-1 renal)
CC(=O)O[C@@H]1[C@@H]2O[C@H]2[C@@](C)(O)C(=O)[C@@H](C)C/C=C/[C@H]2[C@@H]3O[C@]3(C)[C@@H](C)C3[C@H](Cc4ccccc4)NC(=O)[C@@]312 (some centres undefined)	-28.8% (active)	18.2% (inactive)	68.8% (inactive)	72.1% (inactive)	-8.91% (active)	3.87% (active)	81.8% (inactive)	54.2% (inactive)	29.8% (inactive)	70.9% (inactive)	77.4% (inactive)	–	–
C[C@@H]1CCC/C=C/[C@H]2C[C@@H](O)C[C@@H]2[C@@H](O)/C=C/C(=O)O1	-4.99% (active)	-26.3% (active)	15% (inactive)	-38.9% (active)	-45% (active)	-14.7% (active)	-1.65% (active)	-1.9% (active)	6.57% (active)	17.5% (inactive)	21.1% (inactive)	–	–
C/C=C/CC(C)C(O)[C@H](NC(=O)[C@@H]1CCCN1C(=O)C(C)(C)NC(=O)CCCCCCCCC)C(=O)N[C@@](C)(CC)C(=O)N[C@@H](CCC(N)=O)C(=O)N[C@H](CCC(N)=O)C(=O)NC(C)(C)C(=O)N[C@@](C)(CC)C(=O)N[C@@H](CCC(N)=O)C(=O)N[C@H](CC(C)C)C(=O)N[C@H](CO)CC(C)C (some centres undefined)	91.5% (inactive) and -58.8% (active)	101% (inactive) and -77.6% (active)	90.4% (inactive) and 4.32% (active)	121% (inactive) and -72.1% (active)	108% (inactive) and -53.4% (active)	97.3% (inactive) and -52.9% (active)	103% (inactive) and -46.2% (active)	8.27% (active)	-79.6% (active)	105% (inactive) and -93.7% (active)	116% (inactive) and -19.6% (active)	108% (inactive) and -83% (active)	99.7% (inactive) and -21.7% (active)
C/C=C/CC(C)C(O)[C@H](NC(=O)[C@@H]1CCCN1C(=O)C(C)(C)NC(=O)CCCCCCCCC)C(=O)N[C@@](C)(CC)C(=O)N[C@@H](CCC(N)=O)C(=O)N[C@H](CCC(N)=O)C(=O)NC(C)(C)C(=O)NC(C)(C)C(=O)N[C@@H](CCC(N)=O)C(=O)N[C@H](CC(C)C)C(=O)N[C@H](CO)CC(C)C (some centres undefined)	7.21% (active) and 76.4% (inactive)	-32.9% (active) and -26.1% (active)	-17.8% (active) and 16.5% (inactive)	13.2% (inactive) and 89.1% (inactive)	59.9% (inactive) and 97.1% (inactive)	-40.8% (active) and 38.8% (inactive)	7.09% (active) and 29.1% (inactive)	76.2% (inactive)	-33.5% (active)	-84.2% (active) and -6.26% (active)	-12% (active) and 13.2% (inactive)	-66.9% (active) and 3.39% (active)	13.1% (inactive) and 44.1% (inactive)
CC1=C2C(=C[C@@](C)(COC(=O)c3ccc(S(=O)(=O)F)cc3)[C@@H]2OC(=O)c2ccc(S(=O)(=O)F)cc2)C(=O)[C@](C)(O)C12CC2	-17.1% (active)	-52% (active)	23.8% (inactive)	–	-3.99% (active)	–	67% (inactive)	–	-90.2% (active)	3.18% (active)	-60% (active)	60% (inactive)	-2.73% (active)
COC(=O)[C@H]1[C@@H](O)[C@@]2(O)c3c(OC)cc(OC)cc3O[C@@]2(c2ccc(OC)cc2)[C@@H]1c1ccccc1	-12.5% (active)	-28.7% (active)	2.1% (active)	-45.5% (active)	-11.9% (active)	-31.4% (active)	-9.7% (active)	-9.22% (active)	-17.5% (active)	-11.1% (active)	0.34% (active)	–	-6.21% (active)
CN(CCF)/N=N/c1nc[nH]c1C(N)=O	77.9% (inactive)	64.2% (inactive)	22.2% (inactive)	-20.9% (active)	25.2% (inactive)	87% (inactive)	25.5% (inactive)	–	85.8% (inactive)	39.6% (inactive)	38.7% (inactive)	53.8% (inactive)	14.1% (inactive)
COc1cc2c(O[C@@H]3OC[C@H](O)[C@H](O)[C@H]3O)c3c(c(-c4ccc5c(c4)OCO5)c2cc1OC)C(=O)OC3	–	13.5% (inactive)	19.3% (inactive)	49% (inactive)	–	15% (inactive)	89.8% (inactive)	80.2% (inactive)	31% (inactive)	39.5% (inactive)	73.4% (inactive)	23.6% (inactive)	–
COc1cc(OC)c(S(=O)(=O)N(CCCl)CCCl)cc1C(=O)/C=C/c1ccc(Cl)cc1	81.7% (inactive)	83.5% (inactive)	47.1% (inactive)	93% (inactive)	177% (inactive)	–	4.74% (active)	69.9% (inactive)	53% (inactive)	33.1% (inactive)	96.8% (inactive)	73.6% (inactive)	65.7% (inactive)
CC(=O)O[C@@H]1C[C@H]2O[C@@H]3C=C(C)CC[C@]3(C)[C@]1(C)[C@]21CO1	16.8% (inactive)	2.05% (active)	4.68% (active)	-3.89% (active)	66.6% (inactive)	34.6% (inactive)	-14.7% (active)	14.7% (inactive)	-14.3% (active)	2.02% (active)	8.92% (active)	–	–
C=C1[C@@H](C)C2[C@H](Cc3ccccc3)NC(=O)[C@]23[C@H](OC(C)=O)/C=C/[C@@](C)(O)C(=O)[C@@H](C)C/C=C/[C@H]3[C@@H]1O (some centres undefined)	-37.8% (active)	22.3% (inactive)	76.1% (inactive)	81.5% (inactive)	26.4% (inactive)	-18.8% (active)	19.8% (inactive)	81.2% (inactive)	12.4% (inactive)	64.1% (inactive)	78.5% (inactive)	–	–
CC1=C[C@H]2O[C@@H]3C[C@H]4OC(=O)/C=C\C=C\[C@H]([C@@H](C)O)OCC[C@@H](C)[C@H](O)C(=O)OC[C@@]2(CC1)[C@]4(C)[C@]31CO1	-22% (active)	-43.4% (active)	-10.1% (active)	-53.2% (active)	-25.4% (active)	-80.6% (active)	-28.7% (active)	-18.2% (active)	-24.8% (active)	-85.2% (active)	-59.9% (active)	–	–
NC1CCc2cc(O)c(O)cc2C1 (centres undefined)	–	92.3% (inactive)	1.68% (active)	97.7% (inactive)	94.6% (inactive)	71.9% (inactive)	17.2% (inactive)	101% (inactive)	86.3% (inactive)	81.4% (inactive)	46.2% (inactive)	103% (inactive)	94.1% (inactive)
